# Screening results: PubChem BioAssay, National Center for Advancing Translational Sciences (NCATS)
# VDR inh – Inhibitors of the vitamin D receptor (VDR): qHTS. Potency, µM, for inactives: max response, negative = inhibition, usual class: inhibitors. AID 504847, 2011. actives 0.93% (n = 400,000). Vitamin D3 receptor (Homo sapiens), P11473. VDR-SRC2-3 peptide fluorescence polarization, 2 h; also: % is scaled to controls: 0 for no effect and ±100 for the full control effect
#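 Signal is fluorescence polarization, reporting how far test compounds block the interaction of VDR with the SRC2-3 coregulator peptide after a 2 h room-temperature incubation.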
# G9a block – qHTS Assay for Inhibitors of Histone Lysine Methyltransferase G9a; Histone-lysine N-methyltransferase EHMT2 (Homo sapiens), Q96KQ7; G9a H3K9 monomethylation, AlphaScreen, 2 h; Potency, µM (series often up to 102 µM), for the others: at the highest dose activity, negative = inhibition, actives largely listed as inhibitors; actives 8.8% (n = 350,000); AID 504332, 2011; also: % is scaled to controls: 0 for no effect and ±100 for the full control effect; nearly all actives have a fitted effect of over 75% in size
#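 G9a (20 nM) was preincubated 15 min with compound, then reacted 2 h at room temperature with 500 nM biotin-H3K9 peptide and 20 µM SAM. Monomethyl-H3K9 detected by AlphaScreen using anti-H3K9me1 antibody.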
# JMJD2A Tudor – qHTS Assay for Inhibitors of JMJD2A-Tudor Domain; AID 504339, 2011; Potency, µM (series often up to 114 µM), for the others: at the highest dose activity change, negative = inhibition, hits mostly inhibitors; actives 4.4% (n = 390,000); AlphaScreen JMJD2A-Tudor / H3K4me3 peptide binding; also: % is scaled to controls: 0 for no effect and ±100 for the full control effect; nearly all actives have a fitted effect of over 50% in size
# HP1b binding inh – HTS for Inhibitors of HP1-beta Chromodomain Interactions with Methylated Histone Tails; Chromobox protein homolog 1 (Homo sapiens), P83916; AlphaScreen HP1-beta / biotin-H3K9me3 peptide binding; Potency, µM (doses to about 114 µM), inactives show at the highest dose activity change, negative = inhibition, most hits filed as inhibitors; actives 0.56% (n = 390,000); AID 540317, 2011; also: nearly all actives have a fitted effect of over 70% in size
#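 Compound inhibition of the preformed complex between 50 nM HP1-beta and 50 nM biotinylated H3K9me3 peptide was read by AlphaScreen. Buffer was PBS pH 7.4 with 0.01% Tween-20. Incubations ran 30 min at room temperature, with 10 ug/mL donor/acceptor beads.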
# PLK1 PBD inh – qHTS for Inhibitors of PLK1-PDB (polo-like kinase 1 - polo-box domain): Primary Screen; Serine/threonine-protein kinase PLK1 (Homo sapiens), P53350; actives 2.8% (n = 360,000); Plk1 PBD binding of FITC phosphopeptide, fluorescence polarization; AID 720504, 2013; Potency, µM, for the others: max response, negative = inhibition, hits mostly inhibitors; also: series mostly up to about 57 µM; % is scaled to controls: 0 for no effect and ±100 for the full control effect; nearly all actives have a fitted effect of over 65% in size
# BAZ2B inh – qHTS Assay for Inhibitors of BAZ2B | Bromodomain adjacent to zinc finger domain protein 2B (Homo sapiens), Q9UIF8 | AlphaScreen BAZ2B-H3K14Ac peptide displacement | Potency, µM (series often up to 114 µM), without a hit: at the top dose activity change, negative = inhibition, usual class: inhibitors | actives 4.4% (n = 360,000); also: % is scaled to controls: 0 for no effect and ±100 for the full control effect; nearly all actives have a fitted effect of over 60% in size
#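 AlphaScreen displacement: compounds (up to 110uM) incubated 30 min at room temperature with a preformed 50 nM BAZ2B/50 nM biotinylated H3K14Ac peptide complex in PBS pH 7.4 with Tween-20. Donor and acceptor beads at 10 ug/mL final added, 20 min light-protected before reading.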
# Starred values were filed as active, the others as inactive; u = inconclusive; x = no result shown; ! = repeats disagree; [ ] = remark or other dose. Compounds with a hit are over-represented: about 11% of the library has one in this group of screens. Calls follow the shape of the dose curve; as a rule, active = well fitted curve in the direction sought with a large enough effect; inconclusive = small, poorly fitted or top-dose-only effect, or another doubt; inactive = no such curve, though single readings can be large; an effect the other way counts as inactive or inconclusive. Potency is read from the fitted curve at half-maximal effect.
SMILES,VDR inh,G9a block,JMJD2A Tudor,HP1b binding inh,PLK1 PBD inh,BAZ2B inh
ClC1=C(Cl)C2(Cl)C(CBr)CC1(Cl)C2(Cl)Cl (centres undefined),11%,0%[12.7 µM],x,x,x,x
CCN1CCN(C(=O)Cc2c(C)n(C(=O)c3ccc(Cl)cc3)c3ccc(OC)cc23)CC1,-1%,50µM*,-35%,28%,-11%,71µM*
Cc1cc2c(cc1C)-n1c(-c3ccccc3)c3c(=O)n(C)c(=O)n(C)c3c1C(c1ccco1)N2 (centres undefined),10%,-34%[59 µM],-29%,12%,x,u
CCCC[C@@H](C)[C@@H](OC(=O)C[C@@H](CC(=O)O)C(=O)O)[C@H](C[C@@H](C)C[C@H](O)CCCC[C@@H](O)C[C@H](O)[C@H](C)N)OC(=O)C[C@H](CC(=O)O)C(=O)O,12%,18%[59 µM],x,x,x,x
CN1C(=O)C(Cc2c[nH]c3ccccc23)C(=O)N(C)C1=O,x,13µM*,x,x,x,-5%
O=C1C(Cl)=C(N2CCOCC2)C(=O)N1c1ccccc1F,14µM*,35µM*,-12%,76%,-13%,-27%
CCc1ccc(OCC(=O)N2CCN(CCc3ccccn3)CC2)cc1,-1%,-3%[59 µM],-14%,43%,x,-4%
c1ccc(CNCCc2c[nH]c3ccccc23)cc1,-18%,4%,-17%,12%,-1%,u
O=C(Nc1ccc(Br)cc1)c1cc(Br)cc(Br)c1O,56µM*,3%[59 µM],x,x,x,x
COc1cc(CN2CCc3nc(N4CCN(c5ccccc5F)CC4)ncc3C2)ccc1OC(C)C,-3%,-14%[59 µM],-22%,19%,x,u
CC(=O)N1CC[N+](C)(C)CC1,1%,-3%[59 µM],x,x,x,x
CN1CC(C(=O)c2ccc(Cl)cc2)C(c2ccc(N(C)C)cc2)C1 (centres undefined),12%,35µM*,50µM*,-36%,-3%,35µM*
CNC(C)[C@H](O)c1ccccc1 (some centres undefined),14%,-44%[2.33 µM],x,x,x,x
c1ccc2sc(C3(N4CCCCC4)CCCCC3)cc2c1,8%,8.9µM*!,x,x,x,x
O=[N+]([O-])c1ccc(N2CCCCCC2)c2ncccc12,-5%,25µM*,16µM*,u,u,14µM*
CCOP(=O)(Cc1ccc(C#N)o1)OCC,14%,u,-9%,31%,-7%,5%
COc1cc(CN2CCc3nc(N4CCN(c5ccccn5)CC4)ncc3C2)cc(OC)c1OC,-1%,u,79µM*,u,x,50µM*
CN1C(=O)C(Cc2cccc3ccccc23)C(=O)N(C)C1=O,u,u,-34%,20%,21µM*,12%
COc1cc(/C=N/NP(=S)(c2ccccc2)c2ccccc2)ccc1O,-7%,45µM*,u,-39%,u,-35%
CN1CCC23CCCC[C@H]2C1Cc1ccc(O)cc13 (some centres undefined),x,24%[12.7 µM],x,x,x,x
C=C(C)[C@H]1C2C(=O)O[C@H]1[C@H]1OC(=O)[C@@]34O[C@@H]3C[C@]2(O)[C@@]14C,1%,-3%[59 µM],x,x,x,x
CC(CO)NC(=O)C1C=C2c3cccc4[nH]cc(c34)CC2N(C)C1 (centres undefined),u,16µM*,x,x,x,x
COP(=S)(OC)Oc1ccc(Sc2ccc(OP(=S)(OC)OC)cc2)cc1,50µM*,u,113%,139%,u,x
O=C(O)CC(O)(CC(=O)O)C(=O)O,-18%,-3%[2.33 µM],79µM*,6%,-1%,x
Cc1ccc(N2C(=O)NC(=O)/C(=C\c3cccn3C(C)(C)C)C2=O)cc1,-8%,u,-16%,42%,u,-1%
Cc1cccc(-n2c(/C=C/c3cn(C)c4ccccc34)nc3ccccc3c2=O)c1,-7%,12%[59 µM],-33%,24%,x,-2%
